In the supplement of paper PMC4166925:
± gives the standard deviation of the averaged measurements. Over roughly 33,000 sequences, “E-score (dimensionless, -0.5 to 0.5)” has its median near -0.046; the highest 2% begin near 0.36. For the sample, the highest values were picked, then their nearest neighbours and some sequences at random.

test system: T1, SpTbr T-box DNA-binding domain (GST fusion); assay: PBM E-score of 8-mer (E-score (dimensionless, -0.5 to 0.5)); Tbr is Tbrain of the sea star Patiria miniata (Pm) or the sea urchin Strongylocentrotus purpuratus (Sp); higher = stronger binding preference; details: the construct has about 5 more residues each side
T1 sequence: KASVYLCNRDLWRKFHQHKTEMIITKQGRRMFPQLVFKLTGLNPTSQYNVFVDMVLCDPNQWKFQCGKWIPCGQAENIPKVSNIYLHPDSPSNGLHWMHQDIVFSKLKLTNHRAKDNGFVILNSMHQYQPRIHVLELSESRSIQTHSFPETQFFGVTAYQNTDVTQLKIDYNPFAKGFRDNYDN
Procedure, shortened: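 Universal Agilent oligonucleotide arrays, made double-stranded by primer extension, were incubated with 200 nM GST-fused Tbr T-box DNA-binding domain in PBS (pH 7.5). The protein was expressed in BL21 E. coli at 20 °C and purified by glutathione affinity chromatography. After scanning and quantification, the Universal PBM Analysis Suite assigned an enrichment E-score to each ungapped 8-mer, averaged over duplicate arrays.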

Sequence | PBM E-score of 8-mer
GAACGATC | 0.0814 ± 0.028
GACCATAC | -0.206 ± 0.012
AGGTGGTG | 0.34049 ± 0.00016
ATAACACC | 0.457 ± 0.0069
AAGTGTAA | 0.399 ± 0.018
AGTGCCCC | -0.185 ± 0.025
CCCAGAAA | -0.216 ± 0.045
AGTGTGGG | 0.399 ± 0.018
GATGACAA | 0.278 ± 0.026
CTCACCTC | 0.444 ± 0.0047
GACCTACC | -0.129 ± 0.006
TGAGCGCA | 0.00286 ± 0.049
CCAATAAG | -0.199 ± 0.0037
ACTTCGAG | 0.0665 ± 0.024
CTGTGTTA | 0.195 ± 0.079
AGAAGGTG | 0.386 ± 0.015
ACAACACA | 0.349 ± 0.0079
ACTGTCAC | 0.35403 ± 0.00029
ATCTCTCA | 0.171 ± 0.012
AGGTGCTA | 0.4822 ± 0.0033
TCATTGGA | -0.0638 ± 0.031
CGTTCACC | 0.0843 ± 0.012
AAACCTTA | -0.0223 ± 0.025
CTTGCGAA | 0.343 ± 0.019
CAAGGAAC | -0.142 ± 0.03

Sequence | PBM E-score of 8-mer
CAGTGACA | 0.329 ± 0.0062
ACTTGCGA | 0.388 ± 0.021
ACGTGTGG | 0.416 ± 0.00045
CACCTGTC | 0.431 ± 0.019
ACACCGGT | 0.246 ± 0.055
AGTGCGAT | 0.4291 ± 0.0025
GCAACAAC | 0.0625 ± 0.016
AGGGACTA | -0.1367 ± 0.00023
ATACGCAC | 0.153 ± 0.063
GACACCGA | 0.293 ± 0.0048
AAACCTTG | -0.17 ± 0.045
AGGTGAAA | 0.266 ± 0.045
ATGTGGAA | 0.0153 ± 0.034
CTCGTCAC | 0.389 ± 0.024
TGCATTAA | 0.022 ± 0.05
CGCGTCAA | 0.313 ± 0.006
ACACACCA | 0.287 ± 0.013
GAGTTACC | 0.144 ± 0.011
AGTTGCGG | 0.126 ± 0.029
AAACAGCT | 0.0803 ± 0.013
CGGAGCCA | -0.164 ± 0.067
GTGAGAGA | 0.339 ± 0.0054
AGTTCACC | -0.00201 ± 0.066
CCACCTGC | 0.269 ± 0.0095
CCGTCAAC | 0.24 ± 0.021

Sequence | PBM E-score of 8-mer
CACTCAGG | -0.0871 ± 0.041
ATCAGGAC | -0.3 ± 0.086
CTCGTTAC | -0.116 ± 0.031
ACTTTTCT | 0.00466 ± 0.018
GGTGTGTA | 0.356 ± 0.008
GAGGTGAC | 0.429 ± 0.018
AAACCTAG | 0.0536 ± 0.035
AAGCGTTG | 0.192 ± 0.056
GCGGTGTA | -0.122 ± 0.012
AAGTGAAA | 0.209 ± 0.069
GAGGATGC | -0.0317 ± 0.049
GAAGGTGA | 0.348 ± 0.035
CCGTGAGA | 0.143 ± 0.015
GTCACCCA | 0.203 ± 0.0083
CACACCCC | 0.419 ± 0.025
AGGCAGAC | -0.227 ± 0.0024
ACAGCTCC | 0.157 ± 0.0081
GGGGTAAC | -0.0298 ± 0.022
ACAACCCT | 0.0805 ± 0.0049
AGACTTTC | 0.00343 ± 0.055
AAGTGCGA | 0.483 ± 0.0069
GAGTGCAA | 0.0398 ± 0.012
GAGGTGGA | 0.06436 ± 0.00017
CATGCTAA | 0.0578 ± 0.029
AACAAGTG | 0.298 ± 0.035

Sequence | PBM E-score of 8-mer
GCGAATAC | 0.228 ± 0.018
ACCGTCCG | -0.0723 ± 0.023
ATTTACCG | -0.131 ± 0.054
AACTTAAT | -0.0641 ± 0.021
CCGTGTCA | 0.176 ± 0.013
GAGTAAAC | -0.0192 ± 0.019
AGCATAGC | -0.135 ± 0.061
CGCCAGCC | 0.0479 ± 0.008
GCTCGCCA | 0.231 ± 0.017
CTTGACCC | -0.308 ± 0.038
ATGGTGTC | 0.392 ± 0.005
CACAACTC | 0.25 ± 0.0039
GGCAACAC | 0.3658 ± 0.00072
AACCTCTA | -0.187 ± 0.065
CTGCGATC | 0.106 ± 0.1
ACCGACAT | -0.042 ± 0.038
GGTGTGAC | 0.4822 ± 0.0041
AGTTCACA | 0.442 ± 0.013
CATGCGAG | 0.106 ± 0.012
AGTTGTTG | 0.245 ± 0.024
CTGAAGCA | -0.141 ± 0.0054
AACTTGCG | 0.198 ± 0.0091
CTTCACGC | 0.409 ± 0.01
CGCTCACC | 0.0959 ± 0.018
GAACACCA | 0.104 ± 0.014

Sequence | PBM E-score of 8-mer
GTTTCACA | 0.38 ± 0.012
CTGTCACC | 0.396 ± 0.0078
ATCTCGGA | -0.276 ± 0.03
CCTCACGC | 0.322 ± 0.036
ATCGAGAC | 0.0132 ± 0.042
CTTCGCCC | -0.0235 ± 0.028
CCTCGCAA | 0.102 ± 0.077
ATCACTTG | 0.169 ± 0.064
AAGAATTC | -0.22 ± 0.027
GCGCGTCA | 0.265 ± 0.028
ATCACCCG | 0.12 ± 0.057
GAAATGGA | -0.101 ± 0.0095
CGCACCGC | 0.228 ± 0.031
ACGAGAAC | 0.186 ± 0.0072
CCCACGTA | -0.0631 ± 0.1
ACTTGACT | 0.0832 ± 0.1
ACATGGCA | -0.0601 ± 0.028
CCACCTGG | 0.186 ± 0.029
CGCTAATA | 0.135 ± 0.092
ACACCCCC | 0.363 ± 0.015
TACGACTA | -0.13 ± 0.016
CACCTTAA | 0.387 ± 0.004
GGTGCTAC | 0.42 ± 0.007
CCCGCCTA | -0.0474 ± 0.13
CAGTGTCG | 0.266 ± 0.0072

Sequence | PBM E-score of 8-mer
CGACACCC | 0.416 ± 0.028
ACTGGAGA | -0.123 ± 0.052
ACGGTGAC | 0.284 ± 0.0089
TCAACAAA | -0.0651 ± 0.048
GTCAAGCA | 0.0528 ± 0.058
GATGCGAA | 0.202 ± 0.066
GTGTGATA | 0.459 ± 0.0047
AGTGTCGA | 0.405 ± 0.0049
GGCTGTCA | 0.172 ± 0.051
AGCAACCA | -0.0779 ± 0.012
CCGCGAAA | 0.32 ± 0.025
GATGTCAC | 0.296 ± 0.023
CACAGTTA | 0.147 ± 0.022
ATATCCAT | -0.037 ± 0.059
AGCTAACG | 0.236 ± 0.016
AATGCGAT | 0.0396 ± 0.031
GTGCCATA | 0.222 ± 0.024
ACTGCTCG | 0.0799 ± 0.013
CCGCACCA | 0.186 ± 0.032
ACACCACT | 0.269 ± 0.02
GCCAGCGA | 0.164 ± 0.098
GTGTCAAC | 0.4761 ± 0.0027
GCGTGACA | 0.345 ± 0.023
ATGCCTGC | -0.295 ± 0.061
GGGGCGCA | -0.227 ± 0.038

Sequence | PBM E-score of 8-mer
ATCACCGC | -0.0213 ± 0.03
TTGCTAAA | 0.109 ± 0.08
AACTGTTG | 0.241 ± 0.017
AAGTGCTA | 0.419 ± 0.014
CCCCCATC | -0.0563 ± 0.053
AGAGAGCT | -0.0758 ± 0.017
CAGTGTGC | 0.106 ± 0.0063
ACCCCCCT | -0.162 ± 0.03
CGTTAGCA | 0.37 ± 0.0046
GGCGAACC | -0.141 ± 0.05
ATGATGGA | -0.179 ± 0.029
GTGTCATA | 0.404 ± 0.022
CAACACGA | 0.185 ± 0.0087
AGCGGTGC | -0.00638 ± 0.018
CCGTTCAG | -0.113 ± 0.032
GCGCTACC | 0.295 ± 0.0067
CACTTCAG | 0.269 ± 0.049
CACAATCC | 0.0504 ± 0.056
CCTATTCG | -0.116 ± 0.11
CACACGGC | 0.151 ± 0.069
ACGTGTGA | 0.4797 ± 0.0017
ACGTTCAC | 0.369 ± 0.0053
TCAACCCA | -0.174 ± 0.026
AAGTGTCG | 0.425
CGGTCAGC | -0.186 ± 0.18
